High-throughput results from PubChem BioAssay.
PHOSPHO1 inh: PubChem AID 1565 | Phosphoethanolamine/phosphocholine phosphatase (Homo sapiens), Q8TCT1 | recombinant PHOSPHO1, absorbance phosphatase assay | inhibition, % at 13.3 µM | 290,000 tested, 1.1% active; in the data active = inhibition above about 60%
Target sequence (Q8TCT1 whole entry, looked up): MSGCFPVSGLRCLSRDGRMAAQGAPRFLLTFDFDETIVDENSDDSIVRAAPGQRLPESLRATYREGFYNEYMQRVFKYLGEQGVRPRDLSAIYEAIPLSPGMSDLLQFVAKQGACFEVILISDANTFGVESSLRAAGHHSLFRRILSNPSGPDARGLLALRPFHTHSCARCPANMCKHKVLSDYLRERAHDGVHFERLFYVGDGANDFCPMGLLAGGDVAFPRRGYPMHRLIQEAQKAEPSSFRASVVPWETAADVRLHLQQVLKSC
pCIP destab: p/CIP-EGFP fusion destabilizers, primary screen, fluorescence, F442A cells; Q05BA5; 16 h; decrease of EGFP signal, % at 10 µM; 290,000 tested, 0.01% active;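 active = EGFP signal decrease of at least 30% at 10 µM or well 3 SD below plate mean, unless failing retest; inactive = the rest, including hits failing retest or dose response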
GASC-1 inh: inhibitors of GASC-1 histone demethylase, primary screen, biochemical, fluorescence, DELFIA europium; AID 2099, 2009; GST-JMJD2C(1-420) H3K9me3 demethylation; inhibition, % at 2.35 µM; 330,000 tested, 0.069% active;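 active = more than half of a compound's replicate wells show inhibition beyond 50%, single wells judged on their own value; inconclusive = some, but no more than half, of replicates pass 50% inhibition; inactive = no replicate passes 50% inhibition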;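 also: signal counts dimethyl H3K9 product captured on neutravidin plate; 0% = median of DMSO wells and 100% = 0.3 times that DMSO median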
HDAC3 inhib: HDAC3 deacetylase inhibitors, primary screen, biochemical, fluorescence, cell-free homogeneous; recombinant HDAC3, fluorogenic peptide/trypsin coupled; 320,000 tested, 0.15% active; Histone deacetylase 3 (Homo sapiens), O15379; inhibition, % at 8.3 µM; in the data active = inhibition above about 26%, passing the limit was not always enough; inconclusive = no clear call, values can overlap the other calls
Target sequence (O15379 whole entry, looked up): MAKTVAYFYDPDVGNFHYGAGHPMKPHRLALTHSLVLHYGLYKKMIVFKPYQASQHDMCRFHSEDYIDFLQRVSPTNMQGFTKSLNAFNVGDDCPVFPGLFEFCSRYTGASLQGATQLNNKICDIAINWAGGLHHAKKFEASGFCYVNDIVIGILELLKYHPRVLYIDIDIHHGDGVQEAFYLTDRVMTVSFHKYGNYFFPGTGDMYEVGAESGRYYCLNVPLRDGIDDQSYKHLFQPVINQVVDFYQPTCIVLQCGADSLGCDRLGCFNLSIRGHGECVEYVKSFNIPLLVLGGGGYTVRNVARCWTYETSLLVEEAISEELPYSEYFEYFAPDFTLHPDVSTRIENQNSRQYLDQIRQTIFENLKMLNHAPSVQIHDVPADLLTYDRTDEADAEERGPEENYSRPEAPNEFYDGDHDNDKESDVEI
SUMO Mot1 rescue: yeast Mot1-301 growth rescue at high temperature, primary screen, SUMOylation pathway inhibitor project, S. cerevisiae, ATP luminescence, 38.5C. growth rescue, % at 18.8 µM. 320,000 tested, 1% active. S. cerevisiae Mot1-301 growth rescue; percent above DMSO median, 100 means doubled. AID 2716, 2010;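 active = every valid replicate shows activation above 250% relative to neutral control wells; inactive = the rest, any valid replicate at or below 250%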;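 also: OY570 slx delta 5 strain wells were the positive control but not used for scaling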
PvdQ acylase: P. aeruginosa PvdQ acylase inhibitors, primary screen, biochemical, fluorescence, plate reader and imaging, single point | 340,000 tested, 0.063% active | purified PvdQ acylase | inhibition, % at 10 µM; in the data active = inhibition above about 30%, passing the limit was not always enough; inconclusive = no clear call, values can overlap the other calls;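 also: 0% = vehicle neutral wells and 100% = reference inhibitor wells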
Yeast Mot1 SUMO: growth restoration of Mot1-301 yeast on galactose, dose response, SUMO pathway inhibitor project, whole organism, S. cerevisiae, ATP luminescence, cherry-picked samples | shares compounds with SUMO Mot1 rescue | AID 493004, 2010 | 2,300 tested, under 10 active | S. cerevisiae Mot1-301 galactose growth, 24 h; -100 = growth of slx-deleted rescue strain | growth activity, percent, % at 42 µM;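 active = Signal drops as the depositor expects, and the fitted half-maximal dose is no more than ten times the top valid tested dose; inconclusive = Poor fit, or a flat curve whose signal drops by 30% to 70%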;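 also: more negative values mean stronger growth rescue toward the control strain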
The depositor's hits bear a star; ? = inconclusive; / = no result given; + = active, no number; [ ] = remark or other dose. Only some compounds are listed: those with a hit (about 2.2% of all), similar ones and a draw of the others.

SMILES | PHOSPHO1 inh | pCIP destab | GASC-1 inh | HDAC3 inhib | SUMO Mot1 rescue | PvdQ acylase | Yeast Mot1 SUMO
CCn1c(SCC(=O)N2CCCCC2)nc(O)cc1=O | 12 | -8 | 7 | 3 | 10 | -16 | /
CC1=C(C(N)=O)C(c2ccccn2)n2nc(SCc3ccccc3Cl)nc2N1 (stereo not drawn) | 42 | -2 | -20 | 2 | 384* | -11 | 0
CCOC(=O)C1(Cc2cccc(F)c2)CCN(C(=O)c2cnccn2)CC1 | 32 | -1 | -16 | 8 | 632* | 8 | 0
O=C(N/N=C/c1ccc(OC(F)F)cc1)c1ccc(CSc2nc3ccccc3[nH]2)cc1 | -18 | 3 | -6 | 2 | 8 | -12 | /
COc1ccc(S(=O)(=O)N2CCCCC2)cc1NC(=O)CCOc1cc(C)ccc1C | / | / | 3 | -4 | -5 | -11 | /
CC(O)CNc1ccc(-c2nn(C)c(=O)c3ccccc23)cc1[N+](=O)[O-] (stereo not drawn) | 29 | 9 | -3 | 2 | 9 | -8 | /
Cn1cccc1CC(=O)N/N=C/c1cccc([N+](=O)[O-])c1 | -9 | -13 | -2 | 4 | 409* | 1 | 0
CCc1c(C(=O)N2CCN(c3ccccc3F)CC2)[nH]c(C)c1C(C)=O | 9 | -13 | -2 | 5 | + | -7 | 0
CCOc1ccc2[nH]c(=O)c(CN(Cc3ccco3)C(CC)c3nnnn3Cc3ccccc3)cc2c1 (stereo not drawn) | 0 | -14 | 2 | 0 | + | -4 | 0
COC(=O)N/N=C/c1ccc(-c2ccc(Cl)cc2Cl)o1 | 24 | 12 | 0 | -8 | 455* | 4 | -1
CN(CC(=O)O/N=C(\N)c1ccccn1)S(=O)(=O)c1ccc(Br)cc1 | 12 | 0 | 11 | 2 | 164 | -11 | /
Cc1cc(C(=O)N2CCCc3ccccc32)ccc1[N+](=O)[O-] | / | 4 | 1 | -1 | -10 | -1 | /
CCOC(=O)N1CCN(S(=O)(=O)c2ccc(OCC)c(C)c2)CC1 | -17 | -8 | -7 | -1 | 8 | 7 | /
Cc1ccc(S(=O)(=O)Nc2c(Cl)c(Cl)c(O)c3ccccc23)cc1 | 9 | -1 | 0 | -1 | -7 | / | /
O=S1(=O)N[C@H](c2ccccc2)C[C@H](c2ccc(C(F)(F)F)cc2)O1 | 10 | 9 | 0 | -2 | -10 | 8 | /
CCOC(=O)C1CCN(CC(O)COc2ccc(C(C)(C)C)cc2)CC1 (stereo not drawn) | -8 | -18 | -8 | 12 | 376* | 0 | 0
Nc1ccnc(=O)[nH]1 | / | / | 0 | -6 | 654* | 16 | 0
Cc1ccccc1NCN1C(=O)C2CCC(C)(C1=O)C2(C)C (stereo not drawn) | 34 | -6 | 0 | 1 | -6 | -13 | /
COc1ccc(-c2cn(CCC(=O)NCc3ccc(C)cc3)c(CCN)n2)cc1 | / | / | 3 | 4 | 3 | -1 | /
O=C(N1CCN(Cc2ccc3c(c2)OCO3)CC1)C(Cl)(Cl)Cl | 19 | -8 | -14 | -7 | 57 | -6 | /
c1ccc2cc(Cn3ccnc3)ccc2c1 | / | -1 | 2 | -2 | 413* | -17 | -1
CCc1cc2c(=O)c(-c3nc4ccccc4[nH]3)coc2c(CN2CCCCC2)c1O | 20 | -8 | -3 | 7 | 477* | -4 | -1
O=C(c1cccs1)N(C(=O)c1cccs1)c1ccc(Br)cn1 | -23 | -2 | 13 | ? | 482* | -12 | -3
COc1ccc(S(=O)(=O)n2nc(-c3ccc(Cl)cc3)cc2N)cc1OC | 3 | -5 | -11 | ? | 388* | 6 | 0
CCC(=O)N1CCc2cc(S(=O)(=O)CCC(=O)N(C)c3ccc(OC)cc3)ccc21 | 29 | 0 | 9 | 2 | 4 | -7 | /
SMILES | PHOSPHO1 inh | pCIP destab | GASC-1 inh | HDAC3 inhib | SUMO Mot1 rescue | PvdQ acylase | Yeast Mot1 SUMO
Cc1ccccc1C(=O)/C=C1\NC(=O)CS1 | -18 | -9 | 4 | 11 | 368* | 9 | -1[21 µM]
CCc1c(O)nc(SCC(=O)Nc2ccccc2OC)[nH]c1=O | -8 | -3 | 8 | -1 | -14 | -13 | /
Cn1c(SCc2nc3ccccc3c(=O)[nH]2)nc2ccccc21 | 5 | -5 | 8 | -16 | -22 | -11 | /
N#CCCN1CCN(S(=O)(=O)c2ccc(C3CCCCC3)cc2)CC1 | / | / | 8 | ? | -10 | -9 | /
COc1c2ccoc2nc2c(OC)c(OC[C@@H](O)C(C)(C)O)ccc12 | / | / | / | -52 | 724* | 27 | -1
FC(F)(F)c1nc2ccccc2n2c(-c3ccc(Cl)cc3Cl)nnc12 | 16 | -6 | 2 | 4 | + | 12 | 0
Cc1ccc(C)c(S(=O)(=O)N2CCCC2CNC(=O)C(=O)NCc2ccccn2)c1 (stereo not drawn) | / | / | 9 | -3 | 252 | 3 | /
CCN(C(=O)c1c(C)cc(=O)oc1C)c1ccc2c(c1)OCO2 | 18 | 1 | 5 | / | 3 | 8 | /
Cc1cccc(C)c1NC(=S)NC(=O)c1ccc(Br)o1 | 34 | -4 | -5 | 4 | -20 | -10 | /
O=C(N1CCOCC1)C1(S(=O)(=O)c2ccccc2)CC=CC1 | -6 | -8 | -4 | -6 | 639* | -1 | 0
O=C(Cc1cccs1)Nc1nnc(-c2ccncc2)s1 | -4 | -8 | 9 | -2 | + | 0 | 0
CCN1C(=S)N[C@@H](c2cccs2)C(C(=O)OC)=C1C | -7 | 2 | 2 | 8 | 896* | 1 | 0
Cc1cnc(C(=O)OCC(=O)c2ccc(F)cc2)cn1 | 28 | -16 | 3 | -7 | -2 | -6 | /
Cn1c(CCN2CCOCC2)nc2cc(NC(=O)COc3ccccc3)ccc21 | -3 | -3 | 18 | 0 | + | 3 | 1
Cc1cccc(NC(=S)NNC(=O)c2ccccc2Br)c1 | 40 | 4 | 29 | -6 | -15 | 9 | /
COc1cc(NC(=O)c2cc(Cl)ccc2Cl)ccc1-c1cc2ccccc2oc1=O | 34 | 1 | -2 | -16 | 406* | -11 | 0
Cc1cc(Cl)ccc1OCCCC(=O)NO | -7 | -12 | -29 | 77* | 19 | -57 | /
COc1cnn(-c2ccc(Br)cc2)c(=O)c1SCc1ccccc1 | 12 | 4 | 3 | -2 | 8 | -12 | /
